# From PubChem BioAssay (EPA / NIEHS)
# Records with an inconclusive call do not appear. Where a structure was tested more than once in an assay, its records may differ in their call. Active and inactive are the calls of the source. Rule for the calls: active = hit-call score of the fitted dose curve at least 0.9, where 1 is the maximum; inconclusive = response in the unintended direction; inactive = score below 0.9.
# Biological target: Oxysterols receptor LXR-alpha (Homo sapiens) (UniProt Q13133)
# Sequence (Q13133 whole entry, looked up): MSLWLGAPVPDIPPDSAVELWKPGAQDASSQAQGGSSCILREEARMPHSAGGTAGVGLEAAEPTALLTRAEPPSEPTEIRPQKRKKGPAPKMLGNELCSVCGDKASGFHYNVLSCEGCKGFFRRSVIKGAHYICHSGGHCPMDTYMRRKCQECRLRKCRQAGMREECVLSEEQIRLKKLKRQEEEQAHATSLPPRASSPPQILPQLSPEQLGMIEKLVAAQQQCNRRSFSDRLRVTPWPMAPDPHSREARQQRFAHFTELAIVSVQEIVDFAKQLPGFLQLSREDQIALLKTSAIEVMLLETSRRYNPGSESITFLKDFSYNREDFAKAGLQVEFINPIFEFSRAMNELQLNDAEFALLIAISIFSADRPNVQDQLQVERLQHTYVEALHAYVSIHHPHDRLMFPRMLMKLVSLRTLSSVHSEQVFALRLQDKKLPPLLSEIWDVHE
# Test: ATG_LXRa_TRANS: Attagene TRANS-FACTORIAL HepG2 Assay for human Liver X Receptor alpha (LXRa) (AID 2282980)
# Settings: HepG2 Attagene TRANS reporter, LXRa transactivation
# Experimental: ATG_TRANS is a cell-based, multiplexed-readout assay that uses HepG2, a human liver cell line, with measurements taken at 24 hours after chemical dosing in a 24-well plate.ATG_LXRa_TRANS is one of 30 assay component(s) measured or calculated from the ATG_TRANS assay. It is designed to make measurements of mRNA induction, a form of inducible reporter, as detected with fluorescence intensity signals by Reverse transcription polymerase chain reaction (RT-PCR) and Capillary electrophoresis technology.Data from the assay component ATG_LXRa_TRANS was analyzed into 1 assay endpoint. This assay endpoint, ATG_LXRa_TRANS, was analyzed in the positive analysis fitting direction relative to DMSO as the negative control and baseline of activity. Using a type of inducible reporter, measures of mRNA for gain-of-signal activity can be used to understand the reporter gene at the transcription factor-level as they relate to the gene NR1H3. Furthermore, this assay endpoint can be referred to as a primary readout, because this assay has produced multiple assay endpoints where this one serves a reporter gene function. To generalize the intended target to other relatable targets, this assay endpoint is annotated to the nuclear receptor intended target family, where the subfamily is non-steroidal.
# Human liver HepG2 cells are transiently transfected with multiple reporter transcription units (MRTUs) in 6-well plates using FuGene 6 reagent (Roche; 3 ml FuGene/1 mg DNA). The MRTU constructs are regulated by a cis-regulating element (promoter). […] A major difference between the CIS and TRANS system is that in CIS activities of endogenous TFs are measured, whereas the TRANS assay evaluates changes in activities of exogenous, chimeric NR-Gal4 proteins. […] At the end of 24 hour incubation, total RNA was isolated using TriZol reagent (Invitrogen). The isolated RNA is then reverse-transcribed using oligo(dT) primer and Mo-MLV reverse transcriptase (Invitrogen) with DNAse I (Ambion) treatment for 30 min. The one-tenth of the produced cDNA was amplified by PCR using Taq DNA polymerase (Invitrogen) and two reporter sequence-specific primers. The PCR products were fluorescently labeled by primer extension with 6-arboxyfluorescein (6-FAM) 5'-labeled reporter sequence-specific primer (2 min at 95 C, 20 s at 68 C and 10 min at 72 C) and these products were digested with 5U of HpaI (New England Biolabs) for 2h at 37 C. The fragments were purified using Qiaquick PCR columns (Qiagen), analyzed on an ABI 3130xL genetic analyzer (Applied Biosystems) with peak positions identified by using a set of X-rhodamine (ROX)-labeled MapMarker1000 molecular weight standards (BioVentures). The raw capillary electrophoresis data was processed using Attagraph software (Attagene).
SMILES,outcome,AC50
CNC(=O)ON=CC(C)(C)SC,inactive,–
COP(N)(=O)SC (stereo not given),inactive,–
CNC(=S)S,inactive,–
COC(=O)C(C)Oc1ccc(Oc2ccc(Cl)cc2Cl)cc1 (stereo not given),inactive,–
O=C(Nc1ccccc1)Nc1ccnc(Cl)c1,inactive,–
COc1nc(C)nc(NC(=O)NS(=O)(=O)c2ccccc2CCC(F)(F)F)n1,inactive,–
CON(C)C(=O)Nc1ccc(Cl)c(Cl)c1,inactive,–
Cc1c(F)c(F)c(COC(=O)C2C(/C=C(\Cl)C(F)(F)F)C2(C)C)c(F)c1F (stereo not given),inactive,–
CCCCOC(=O)c1ccccc1C(=O)OCCCC,inactive,–
C#CCOS(=O)OC1CCCCC1Oc1ccc(C(C)(C)C)cc1 (stereo not given),inactive,–
CC(C)C1(C)N=C(c2nc3ccccc3cc2C(=O)O)NC1=O (stereo not given),inactive,–
COc1nc(NC(C)C)nc(NC(C)C)n1,inactive,–
CC(C)(C)c1ccc(CSc2cnn(C(C)(C)C)c(=O)c2Cl)cc1,inactive,–
CCCCNC(=O)OCC#CI,inactive,–
COc1cnc(OC)n2nc(NS(=O)(=O)c3c(OCC(F)F)cccc3C(F)(F)F)nc12,inactive,–
CCOC(=O)C(Cl)Cc1cc(-n2nc(C)n(C(F)F)c2=O)c(F)cc1Cl (stereo not given),inactive,–
O=C(O)c1nc(Cl)ccc1Cl,inactive,–
CCNc1nc(Cl)nc(NC(C)C)n1,inactive,–
Cc1cc(Cl)ccc1OCC(=O)O,inactive,–
N#Cc1cc(Br)c(O)c(Br)c1,inactive,–

SMILES,outcome,AC50
N#Cc1nn(-c2c(Cl)cc(C(F)(F)F)cc2Cl)c(N)c1S(=O)C(F)(F)F (stereo not given),inactive,18.5 µM (active)
CCON=C(CC)C1=C(O)CC(c2c(C)cc(C)cc2C)CC1=O (stereo not given),inactive,–
OC(c1ccc(Cl)cc1)(c1cncnc1)c1ccccc1Cl (stereo not given),inactive,–
COc1ccc(C(c2ccc(OC)cc2)C(Cl)(Cl)Cl)cc1,inactive,–
CCCC1COC(Cn2cncn2)(c2ccc(Cl)cc2Cl)O1 (stereo not given),inactive,–
C=CCC1=C(C)C(OC(=O)C2C(C=C(C)C)C2(C)C)CC1=O (stereo not given),inactive,–
CCOP(=S)(OCC)SCn1c(=O)oc2cc(Cl)ccc21,inactive,–
CCc1nn(C)c(C(=O)NCc2ccc(C(C)(C)C)cc2)c1Cl,–,0.258 µM (active)
CO/C=C(/C(=O)OC)c1ccccc1Oc1cc(Oc2ccccc2C#N)ncn1,inactive,–
CCCCNC(=O)n1c(NC(=O)OC)nc2ccccc21,inactive,–
COC(=O)c1ccccc1C(=O)OC,inactive,–
COC(=O)N(OC)c1ccccc1COc1ccn(-c2ccc(Cl)cc2)n1,inactive,–
CS/C(C)=N/OC(=O)N(C)SN(C)C(=O)O/N=C(\C)SC,inactive,–
Cc1ccc(-c2c(Cl)nc(C#N)n2S(=O)(=O)N(C)C)cc1,inactive,–
C=CC1(C)OC(=O)N(c2cc(Cl)cc(Cl)c2)C1=O (stereo not given),inactive,–
CCOC(=O)CC(SP(=S)(OC)OC)C(=O)OCC (stereo not given),inactive,–
CCNc1nc(Cl)nc(NCC)n1,inactive,–
CC1COC(Cn2cncn2)(c2ccc(Oc3ccc(Cl)cc3)cc2Cl)O1 (stereo not given),inactive,–
CN(C)C(=S)SSC(=S)N(C)C,inactive,–
